Laboratory results taken from the supplement of paper PMC10849652.
Of roughly 8,800 targets only a part is listed; those with a hit were picked by preference. About 0.5% of all pairs of compound and target were hits. A number with no mark means an inactive call.

Key:
Experiment in all cases: log2 fold change, soluble protein after heating vs DMSO (PISA); higher = thermal stabilisation; K562 lysate, 10 uM; active = over 0.2 and 3.5 SD of the protein, either way, in both replicates (recomputed)
erlotinib = compound: C#Cc1cccc(Nc2ncnc3cc(OCCOC)c(OCCOC)cc23)c1 [erlotinib]
Method in brief: (§1)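 A 30 min treatment with 10 μM compound was applied to crude K562 extract at 1 mg/mL protein in PBS pH 7.4 with 1 mM MgCl2. Heating for 3 min spanned 48°C-58°C, after which aliquots were pooled, adjusted to 0.5% NP-40 at 4°C and spun at 21,000xg for 90 min. TMTpro 16plex LC-MS/MS of the supernatant, with channel sums equalised, gave values recorded as log-two fold change in thermal stability against solvent controls, from duplicates.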

[1] = compound: C/C(=N\NC(=O)C1=CC(=CC=C1)S(=O)(=O)N2CCOCC2)/C3=C(C=CC(=C3)Cl)O
Method in brief: as §1

[2] = compound: C1=CC(=CC=C1C2=NC3=C(N2)C=C(C=C3)C(=O)N)OC4=CC=C(C=C4)Cl
Method in brief: as §1

[3] = compound: C1=CC2=C(C=CC(=C2)/C=C\3/C(=O)NC(=NCC4=CC=CS4)S3)N=C1
Method in brief: as §1

[4] = compound: C1=CC2=NC=CN=C2C=C1/C=C/3\C(=O)NC(=O)S3
Method in brief: as §1

[5] = compound: C1=CC=C(C=C1)C2=NC(=C(N2)C3=CC=NC=C3)C4=CC(=C(C=C4)Cl)O
Method in brief: as §1

[6] = compound: C1=CC=C2C(=C1)C3=NNC4=CC=CC(=C43)C2=O
Method in brief: as §1

[7] = compound: C1CCN(C1)C(=O)NC2=CC=CC(=C2)NC3=NC=C(C(=N3)NCCC4=CN=CN4)Br
Method in brief: as §1

[8] = compound: C1CN(CCC1(CC2=CC=C(C=C2)Cl)N)C3=NC=NC4=C3C=CN4
Method in brief: as §1

IRAK-1-4 Inhibitor I = compound: C1COCCN1CCN2C3=CC=CC=C3N=C2NC(=O)C4=CC(=CC=C4)[N+](=O)[O-] [IRAK-1-4 Inhibitor I]
Method in brief: as §1

Chain of UniProt Q6ZPD9 (Q6ZPD9 whole entry, looked up): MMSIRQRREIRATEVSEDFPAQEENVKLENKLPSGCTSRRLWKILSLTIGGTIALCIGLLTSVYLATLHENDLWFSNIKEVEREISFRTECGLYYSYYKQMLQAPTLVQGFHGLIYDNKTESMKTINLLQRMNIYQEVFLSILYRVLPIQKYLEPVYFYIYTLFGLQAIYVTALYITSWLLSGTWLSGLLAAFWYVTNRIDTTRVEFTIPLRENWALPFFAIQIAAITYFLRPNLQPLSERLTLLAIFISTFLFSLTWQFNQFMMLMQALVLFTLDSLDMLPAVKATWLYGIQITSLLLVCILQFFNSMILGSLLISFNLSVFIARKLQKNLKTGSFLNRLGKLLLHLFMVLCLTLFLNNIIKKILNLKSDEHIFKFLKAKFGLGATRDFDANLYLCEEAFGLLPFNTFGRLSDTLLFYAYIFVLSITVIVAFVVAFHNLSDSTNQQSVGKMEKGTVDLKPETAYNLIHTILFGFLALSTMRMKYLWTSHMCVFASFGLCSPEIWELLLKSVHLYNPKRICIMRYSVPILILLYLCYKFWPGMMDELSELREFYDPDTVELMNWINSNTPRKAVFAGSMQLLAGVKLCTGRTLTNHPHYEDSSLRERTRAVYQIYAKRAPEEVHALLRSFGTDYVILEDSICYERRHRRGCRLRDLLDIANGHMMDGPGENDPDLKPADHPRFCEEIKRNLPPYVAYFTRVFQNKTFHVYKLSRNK
Chain of UniProt Q96JB2 (Q96JB2 whole entry, looked up): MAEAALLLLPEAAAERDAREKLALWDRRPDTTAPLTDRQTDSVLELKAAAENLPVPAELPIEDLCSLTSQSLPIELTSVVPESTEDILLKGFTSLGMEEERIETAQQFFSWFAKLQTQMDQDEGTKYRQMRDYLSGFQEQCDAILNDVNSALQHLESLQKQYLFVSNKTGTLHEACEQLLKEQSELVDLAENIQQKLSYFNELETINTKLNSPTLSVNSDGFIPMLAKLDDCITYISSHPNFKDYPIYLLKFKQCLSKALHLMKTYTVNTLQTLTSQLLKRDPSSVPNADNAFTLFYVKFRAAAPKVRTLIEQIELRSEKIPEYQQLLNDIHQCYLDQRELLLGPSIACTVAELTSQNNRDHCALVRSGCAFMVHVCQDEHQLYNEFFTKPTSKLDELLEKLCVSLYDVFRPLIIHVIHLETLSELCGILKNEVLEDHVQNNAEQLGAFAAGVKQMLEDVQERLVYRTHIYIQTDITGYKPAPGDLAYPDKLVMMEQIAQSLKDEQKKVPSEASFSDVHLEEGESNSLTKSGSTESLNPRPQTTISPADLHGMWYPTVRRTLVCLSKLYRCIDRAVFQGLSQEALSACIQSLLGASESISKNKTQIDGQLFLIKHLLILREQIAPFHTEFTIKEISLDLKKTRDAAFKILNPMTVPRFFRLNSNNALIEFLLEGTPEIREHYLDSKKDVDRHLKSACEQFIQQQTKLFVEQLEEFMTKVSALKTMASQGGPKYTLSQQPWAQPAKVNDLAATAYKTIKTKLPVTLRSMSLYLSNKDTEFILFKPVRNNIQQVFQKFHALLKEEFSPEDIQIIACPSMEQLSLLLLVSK
Chain of UniProt Q9HCG8 (Q9HCG8 whole entry, looked up): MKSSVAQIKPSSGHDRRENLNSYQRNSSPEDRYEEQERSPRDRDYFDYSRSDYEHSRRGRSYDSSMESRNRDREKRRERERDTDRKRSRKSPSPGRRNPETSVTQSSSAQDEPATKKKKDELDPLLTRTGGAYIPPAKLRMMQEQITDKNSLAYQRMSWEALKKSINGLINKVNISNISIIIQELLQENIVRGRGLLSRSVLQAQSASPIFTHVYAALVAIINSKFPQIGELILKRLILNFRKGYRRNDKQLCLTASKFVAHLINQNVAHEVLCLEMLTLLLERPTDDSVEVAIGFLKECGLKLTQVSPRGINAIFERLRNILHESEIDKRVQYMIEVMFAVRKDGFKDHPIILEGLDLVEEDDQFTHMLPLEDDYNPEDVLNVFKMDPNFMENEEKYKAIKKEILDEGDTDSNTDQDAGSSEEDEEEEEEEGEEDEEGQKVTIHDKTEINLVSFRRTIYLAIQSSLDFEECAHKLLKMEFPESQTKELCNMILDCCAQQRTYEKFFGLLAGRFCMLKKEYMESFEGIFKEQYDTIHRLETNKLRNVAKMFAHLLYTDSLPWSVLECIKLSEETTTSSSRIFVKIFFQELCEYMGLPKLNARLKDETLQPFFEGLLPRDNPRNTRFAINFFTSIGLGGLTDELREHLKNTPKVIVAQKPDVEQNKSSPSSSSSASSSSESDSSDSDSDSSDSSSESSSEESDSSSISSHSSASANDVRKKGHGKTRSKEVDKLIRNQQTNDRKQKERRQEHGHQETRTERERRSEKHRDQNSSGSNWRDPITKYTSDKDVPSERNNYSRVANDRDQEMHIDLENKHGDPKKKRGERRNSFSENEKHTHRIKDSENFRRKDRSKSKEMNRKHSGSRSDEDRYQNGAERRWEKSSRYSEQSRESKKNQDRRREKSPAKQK
Chain of UniProt Q9NRF8 (Q9NRF8 whole entry, looked up): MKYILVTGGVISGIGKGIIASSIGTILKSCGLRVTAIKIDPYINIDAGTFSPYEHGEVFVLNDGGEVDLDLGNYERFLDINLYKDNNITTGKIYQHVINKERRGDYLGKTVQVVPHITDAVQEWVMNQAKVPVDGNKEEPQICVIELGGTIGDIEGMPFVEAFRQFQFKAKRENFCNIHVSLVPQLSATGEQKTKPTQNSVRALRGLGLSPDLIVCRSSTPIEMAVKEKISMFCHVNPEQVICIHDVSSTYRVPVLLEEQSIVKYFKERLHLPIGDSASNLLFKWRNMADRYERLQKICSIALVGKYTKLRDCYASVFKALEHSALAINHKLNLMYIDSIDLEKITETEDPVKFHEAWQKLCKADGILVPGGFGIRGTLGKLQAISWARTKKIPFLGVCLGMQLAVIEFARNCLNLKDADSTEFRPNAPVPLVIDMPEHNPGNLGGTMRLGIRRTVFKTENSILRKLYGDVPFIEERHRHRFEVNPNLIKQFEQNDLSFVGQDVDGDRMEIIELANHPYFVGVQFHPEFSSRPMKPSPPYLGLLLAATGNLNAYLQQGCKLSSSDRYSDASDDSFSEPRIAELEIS
Chain of UniProt Q6P3W2 (Q6P3W2 whole entry, looked up): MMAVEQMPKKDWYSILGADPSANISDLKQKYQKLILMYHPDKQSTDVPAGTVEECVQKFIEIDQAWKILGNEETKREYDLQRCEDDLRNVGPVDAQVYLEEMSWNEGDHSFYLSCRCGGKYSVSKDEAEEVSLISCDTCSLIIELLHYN
Chain of UniProt P29373 (P29373 whole entry, looked up): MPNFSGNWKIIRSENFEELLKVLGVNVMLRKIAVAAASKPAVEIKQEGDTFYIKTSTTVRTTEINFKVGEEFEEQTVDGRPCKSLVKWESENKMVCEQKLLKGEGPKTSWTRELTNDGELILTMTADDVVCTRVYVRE
Chain of UniProt O94760 (O94760 whole entry, looked up): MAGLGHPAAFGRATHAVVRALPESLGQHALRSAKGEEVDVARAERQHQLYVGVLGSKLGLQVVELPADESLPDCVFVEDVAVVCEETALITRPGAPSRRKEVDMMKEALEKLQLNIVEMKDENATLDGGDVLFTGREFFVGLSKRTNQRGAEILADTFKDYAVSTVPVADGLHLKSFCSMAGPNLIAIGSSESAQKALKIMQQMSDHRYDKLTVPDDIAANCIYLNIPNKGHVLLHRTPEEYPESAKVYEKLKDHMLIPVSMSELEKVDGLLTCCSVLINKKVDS
Chain of UniProt Q9NPI6 (Q9NPI6 whole entry, looked up): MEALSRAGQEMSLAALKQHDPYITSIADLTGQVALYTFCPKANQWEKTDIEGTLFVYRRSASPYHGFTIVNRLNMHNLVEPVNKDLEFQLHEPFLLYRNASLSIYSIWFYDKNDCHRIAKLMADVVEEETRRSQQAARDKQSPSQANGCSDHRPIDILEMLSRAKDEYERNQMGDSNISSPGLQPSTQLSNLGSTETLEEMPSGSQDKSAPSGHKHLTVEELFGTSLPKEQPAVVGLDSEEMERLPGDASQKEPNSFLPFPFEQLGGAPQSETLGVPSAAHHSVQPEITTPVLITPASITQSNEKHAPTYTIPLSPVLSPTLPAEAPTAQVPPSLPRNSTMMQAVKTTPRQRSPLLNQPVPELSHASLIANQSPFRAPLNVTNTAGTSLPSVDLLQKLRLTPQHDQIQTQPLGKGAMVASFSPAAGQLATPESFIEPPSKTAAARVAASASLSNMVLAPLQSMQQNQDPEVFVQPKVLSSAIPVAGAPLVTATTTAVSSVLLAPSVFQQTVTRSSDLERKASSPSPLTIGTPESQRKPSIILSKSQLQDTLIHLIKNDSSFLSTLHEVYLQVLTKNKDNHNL
Chain of UniProt P49674 (P49674 whole entry, looked up): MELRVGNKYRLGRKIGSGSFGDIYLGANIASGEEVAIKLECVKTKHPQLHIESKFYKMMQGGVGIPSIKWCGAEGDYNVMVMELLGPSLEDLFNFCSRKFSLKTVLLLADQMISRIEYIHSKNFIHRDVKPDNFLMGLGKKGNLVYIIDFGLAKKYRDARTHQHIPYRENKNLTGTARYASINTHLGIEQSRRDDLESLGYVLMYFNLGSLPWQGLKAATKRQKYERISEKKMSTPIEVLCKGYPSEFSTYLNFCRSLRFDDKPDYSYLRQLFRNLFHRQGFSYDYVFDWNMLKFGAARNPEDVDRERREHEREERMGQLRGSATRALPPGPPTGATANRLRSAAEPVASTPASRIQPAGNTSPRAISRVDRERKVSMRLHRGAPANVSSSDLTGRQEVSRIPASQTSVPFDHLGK
Chain of UniProt P04080 (P04080 whole entry, looked up): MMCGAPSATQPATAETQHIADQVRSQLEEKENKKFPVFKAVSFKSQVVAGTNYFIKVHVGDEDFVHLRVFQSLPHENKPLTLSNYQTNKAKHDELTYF
Chain of UniProt P61024 (P61024 whole entry, looked up): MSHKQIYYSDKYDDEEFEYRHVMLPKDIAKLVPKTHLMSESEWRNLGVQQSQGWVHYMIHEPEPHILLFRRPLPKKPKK

Target | log2 fold change (erlotinib) | log2 fold change [1] | log2 fold change [2] | log2 fold change [3] | log2 fold change [4] | log2 fold change [5] | log2 fold change [6] | log2 fold change [7] | log2 fold change [8] | log2 fold change (IRAK-1-4 Inhibitor I)
CWC22 (UniProt Q9HCG8) | 0.058 | 0.006 | -0.046 | -0.009 | -0.032 | -0.025 | -0.092 | -0.014 | -0.006 | -0.017
DCP1A (UniProt Q9NPI6) | 0.038 | 0.025 | 0.03 | 0.004 | -0.03 | 0.014 | -0.033 | 0.013 | 0.012 | -0.045
CKS1B (UniProt P61024) | -0.058 | -0.097 | -0.037 | 0.042 | 0.008 | 0.121 | 0.092 | 0.038 | -0.012 | -0.018
DDX20 (UniProt Q9UHI6) | 0.021 | 0.048 | -0.054 | -0.029 | -0.005 | 0.007 | 0.022 | 0.032 | 0.042 | -0.015
CSTB (UniProt P04080) | -0.024 | 0.054 | -0.016 | 0.018 | 0.004 | -0.028 | 0.031 | -0.015 | 0.031 | 0.082
DDA1 (UniProt Q9BW61) | -0.004 | -0.001 | 0.036 | -0.03 | 0.008 | -0.093 | 0.016 | -0.017 | -0.01 | 0.012
CUEDC2 (UniProt Q9H467) | -0.011 | 0.044 | 0.032 | 0.035 | -0.02 | 0 | -0.039 | 0.029 | -0.106 | 0.013
DOCK10 (UniProt Q96BY6) | -0.23 | -0.191 | -0.03 | 0.007 | -0.094 | -0.048 | -0.034 | -0.064 | -0.028 | -0.017
CRABP2 (UniProt P29373) | 0.026 | -0.112 | -0.017 | -0.063 | 0.2 | -0.042 | -0.151 | 0.399 (active) | 0.309 | -0.024
COG3 (UniProt Q96JB2) | 0.045 | 0.053 | -0.037 | -0.049 | -0.008 | -0.022 | -0.056 | -0.02 | -0.01 | 0.012
CTNNBL1 (UniProt Q8WYA6) | 0.023 | 0.052 | 0.023 | 0.018 | 0.015 | 0.103 | -0.033 | -0.042 | -0.033 | 0.088
COQ8A (UniProt Q8NI60) | 0.154 | 0.014 | -0.057 | 0.008 | -0.083 | 0.029 | 0.105 | -0.01 | 0.007 | -0.034
CMSS1 (UniProt Q9BQ75) | -0.029 | 0.018 | -0.031 | 0.011 | -0.059 | -0.004 | 0.011 | -0.011 | 0.03 | -0.035
CKM (UniProt P06732) | 0.034 | -0.167 | 0.003 | 0.023 | 0.058 | -0.024 | 0 | -0.017 | 0.038 | 0.044
DNAH5 (UniProt Q8TE73) | -0.006 | -0.008 | 0 | -0.024 | 0.015 | 0.004 | -0.056 |  |  | -0.015
CTPS2 (UniProt Q9NRF8) | -0.009 | -0.008 | -0.016 | -0.01 | 0.01 | -0.008 | 0 | -0.021 | -0.015 | -0.006
DNAJC24 (UniProt Q6P3W2) | 0.034 | -0.069 | 0.021 | 0.011 |  | 0.016 | 0.081 | 0.01 | 0.01 | -0.055
CIC (UniProt I3L2J0) | 0.013 | -0.248 | 0.079 | 0.122 | 0.027 | -0.047 | -0.062 | 0.005 | -0.04 | 0.04
DDAH1 (UniProt O94760) | 0 | -0.008 | 0.006 | -0.027 |  | -0.006 | 0.035 | 0.032 | 0.051 | -0.016
DHX32 (UniProt Q7L7V1) | -0.083 | -0.091 | 0.098 | -0.052 |  | 0.013 | 0.038 | -0.145 | 0.044 | 0.036
DPY19L3 (UniProt Q6ZPD9) | -0.131 | 0.007 | -0.097 | 0.101 | 0.211 |  | -0.2 | 0.005 | 0.008 | 
CYP2S1 isoform 2 (UniProt Q96SQ9) | -0.026 | -0.291 | -0.018 | -0.096 |  | 0.07 | -0.123 | -0.198 | 0.08 | -0.044
CSNK1E (UniProt P49674) | -0.003 | 0.006 | 0.161 | 0.047 | 0.018 | 0.297 (active) | 0.345 (active) | -0.056 | 0.009 | -0.032
CLCN3 isoform 2 (UniProt P51790) | 0.003 | 0.083 | -0.061 | -0.005 | -0.004 | -0.042 | 0.013 | -0.032 | 0.029 | 0.068
CPT1A (UniProt P50416) | -0.029 | -0.034 | 0.01 | -0.001 | -0.05 | 0.002 | 0.011 | -0.036 | 0.024 | -0.008
CIP2A (UniProt Q8TCG1) | 0.057 | 0.18 | -0.086 | 0.034 | -0.019 | 0.019 | -0.11 | -0.002 | 0.02 | 0.007
CNDP2 (UniProt Q96KP4) | -0.016 | 0.004 | 0.02 | -0.038 | -0.009 | -0.022 | 0.007 | 0.039 | 0.041 | 0.051
DPM1 (UniProt O60762) | -0.009 | -0.039 | -0.036 | 0.056 | -0.015 | -0.007 | 0.041 | -0.022 | -0.014 | -0.008
